The panel holds about 83,000 compounds, 20% with a hit somewhere; the sample as a whole holds those more often.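 Negative percent growth values reflect cell death: -40 means 40% of the cells present at the start died, and -100 means all died.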 Values without a mark were called inactive. The source made the active and inactive calls. How the source made its calls: active means growth percent below 10; inactive means the rest.
The molecules below were run on MALME-3M melanoma (assay: NCI-60 one-dose screen, 48 h (100 = growth as untreated, 0 = no growth, -100 = all killed)). Conditions: 10 µM unless noted.

**Q.** Which growth does the source give for `Cc1ccc(C(=O)Nc2cc(-c3ccncc3)cc(C(F)(F)F)c2)cc1C#Cc1cnc2cccnn12` here?
**A.** Its growth is -11.8% (active).

**Q.** `CCN1C(=O)N(CC)C2NNC(Sc3c(C(=O)O)c4ccccc4n(CCC(C)C)c3=O)=NC21` (stereo not drawn) was tested. Which growth did it give?
**A.** Its growth is 46.5%.

**Q.** With `CC1=C(C(=O)OCc2ccccc2)C(c2ccc(N(C)C)cc2)n2c(nc3ccccc32)N1` (stereo not drawn) as the molecule, how does the growth read?
**A.** Its growth is 75.9%.

**Q.** How did the growth turn out when `COc1cc(/C=C/C(=O)c2cnn(-c3cc(=O)[nH]c4ccc(Br)cc34)c2C)cc(OC)c1OC` was run?
**A.** The growth was -42.4% (active).

**Q.** How did the growth turn out when `S=C(Nc1ccc(OCc2nc3ccc(Cl)cc3[nH]2)cc1)NC1CCCCC1` was run?
**A.** The growth was -21.6% (active).

**Q.** With `Nc1nn2c(-c3cc4cc(Br)ccc4oc3=O)ccnc2c1N=Nc1ccc(S(N)(=O)=O)cc1` as the molecule, how does the growth read?
**A.** The growth was 70.5%.

**Q.** For `CCN(C(=O)CN1C(=O)/C(=C/c2ccco2)SC1=S)C1CCS(=O)(=O)C1` (stereo not drawn), which growth is on record?
**A.** The growth was 104%.

**Q.** How did the growth turn out when `Cn1cc(Nc2ncnc(-c3ccc(N4CCCC4)c(C#N)c3)n2)cn1` was run?
**A.** Its growth is 74.8%.

**Q.** `O=C1Nc2ccccc2/C1=C\c1ccc(OCC(=O)c2ccc(Br)cc2)cc1` was tested. Which growth did it give?
**A.** The growth was 81%.

**Q.** With `COc1cc(CNC(=O)C[C@H](C)CCC=C(C)C)ccc1OCc1cn(-c2ccc(Br)cc2)nn1` as the molecule, how does the growth read?
**A.** The growth was 85.4%.

What follows are molecules tested on MDA-MB-231 breast in the same assay as above. Conditions: 10 µM unless noted.

**Q.** Which growth does the source give for `CN(C(=O)CN1C(=O)/C(=C/c2ccco2)SC1=S)C1CCS(=O)(=O)C1` (stereo not drawn) here?
**A.** Its growth is 108%.

**Q.** How did the growth turn out when `O=C(c1ccc(Cl)cc1)C1[C@H](c2ccccc2Cl)[C@@H](c2ccccc2)NC12C(=O)Nc1ccccc12` (stereo partly drawn) was run?
**A.** Its growth is -64.8% (active).

**Q.** Which growth does the source give for `Cc1ccc(Nc2nnc(-c3c[nH]c4ccccc34)o2)c(C)c1` here?
**A.** Its growth is -1.28% (active).

**Q.** With `Cc1ccccc1NC(=O)c1cccc(NC(=O)CCl)c1` as the molecule, how does the growth read?
**A.** The growth was 49.7%.

**Q.** Which growth does the source give for `Clc1ccc(CNc2nc(SCCN3CCOCC3)nc3c2cnn3CC(Cl)c2ccc(Br)cc2)cc1` (stereo not drawn) here?
**A.** The growth was 44.1%.

**Q.** With `CCc1ccc(SC2c3cc(OC)ccc3Oc3nc(N)c(C#N)c(N)c32)cc1` (stereo not drawn) as the molecule, how does the growth read?
**A.** Its growth is -41.4% (active).

**Q.** How did the growth turn out when `O=C(N/N=C/c1ccc(B(O)O)s1)c1[nH]c2ccc(Br)cc2c1-c1ccccc1` was run?
**A.** The growth was -88.1% (active).

**Q.** Which growth does the source give for `CCN1C(=O)N(CC)C2NNC(Sc3c(C(=O)O)c4ccccc4n(CC(C)C)c3=O)=NC21` (stereo not drawn) here?
**A.** Its growth is 15.9%.

**Q.** For `COc1ccc(/C=C/c2nc3ccccc3c(=O)n2CC(=O)Nc2ccccc2)cc1`, which growth is on record?
**A.** The growth was -19.5% (active).

**Q.** Which growth does the source give for `COc1ccc2[nH]c(=O)c(CSc3ccccc3Nc3nccc(-c4ccc5c(c4)OCO5)n3)cc2c1` here?
**A.** Its growth is 93.7%.

**Q.** With `Cc1ccc(Cl)cc1NC(=O)N/C(N)=N/c1nc2ccccc2s1` as the molecule, how does the growth read?
**A.** Its growth is -42.7% (active).

**Q.** For `COc1ccc(OC)c(Cn2cc(C#N)c(N)c2C(=O)c2ccc(Br)cc2)c1`, which growth is on record?
**A.** The growth was 60.7%.

**Q.** `Cc1ccc(-c2cc(-c3ccccc3)[nH]c(=O)c2C#N)cc1` was tested. Which growth did it give?
**A.** The growth was 83.8%.

**Q.** How did the growth turn out when `Cc1ccc(C(C(=O)NC2CCCCC2)N(Cc2ccccc2Cl)C(=O)c2ccc(CN3CCOCC3)o2)o1` (stereo not drawn) was run?
**A.** Its growth is 85.5%.

**Q.** `CN(C)c1ccc(/C=C/c2n(Cc3ccc4ccccc4c3)c3ccccc3[n+]2Cc2ccc3ccccc3c2)cc1` was tested. Which growth did it give?
**A.** The growth was -80.3% (active).

**Q.** With `Cc1nn(-c2ccccc2)c2nc(C)n(CC(=O)N/N=C/c3ccccc3O)c(=O)c12` as the molecule, how does the growth read?
**A.** Its growth is 34.2%.

**Q.** For `CC1=C(C)C(=O)C(N2CCSCC2)=CC1=O`, which growth is on record?
**A.** The growth was 86%.

**Q.** How did the growth turn out when `NC(=O)c1ccc(-c2ccc3ncnc(N4CCc5cc(F)c(Cl)cc54)c3c2)cn1` was run?
**A.** Its growth is 49.3%.

**Q.** `Cn1ncc2c(N)nc(Oc3ccccc3-c3ccccc3)nc21` was tested. Which growth did it give?
**A.** Its growth is 43%.

**Q.** `C=CC[n+]1cccc2c3ccccc3ccc21` was tested. Which growth did it give?
**A.** The growth was 77.6%.

**Q.** With `COc1ccc2nc(NC(=O)c3ccc(N(C)C)cc3)sc2c1` as the molecule, how does the growth read?
**A.** Its growth is 92.7%.

**Q.** With `O=C(N/N=C/c1ccoc1)c1[nH]c2ccc(Br)cc2c1-c1ccccc1` as the molecule, how does the growth read?
**A.** Its growth is -85.6% (active).

**Q.** How did the growth turn out when `O=C(Nc1ccc(-c2ccc3c(c2)NC(=O)/C3=C\c2ccc[nH]2)cc1)Nc1ccc(Cl)c(C(F)(F)F)c1` was run?
**A.** Its growth is 72.2%.

**Q.** How did the growth turn out when `CN1C(=O)/C(=C/c2ccco2)S/C1=N/c1nccs1` was run?
**A.** Its growth is 109%.

**Q.** With `COc1cccc2nc(Nc3cccc(NC(=O)c4ccc(CN5CCN(C)CC5)c(C(F)(F)F)c4)c3)ccc12` as the molecule, how does the growth read?
**A.** The growth was -97.9% (active).

**Q.** Which growth does the source give for `Fc1cccc(CNc2nc(SCCN3CCOCC3)nc3c2cnn3CC(Cl)c2ccc(Br)cc2)c1` (stereo not drawn) here?
**A.** Its growth is 6.57% (active).

**Q.** For `CCCCNc1ccc2c3c(cccc13)C(=O)N(c1cccc(-c3nn(-c4ccccc4)cc3-c3nc4ccccc4s3)c1)C2=O`, which growth is on record?
**A.** The growth was 99.1%.

**Q.** For `N/C(=N\c1nc2ccccc2s1)NC(=O)Nc1ccccc1[N+](=O)[O-]`, which growth is on record?
**A.** Its growth is -1.5% (active).

**Q.** How did the growth turn out when `Cc1ccc(C(=O)Nc2cc(-c3ccncc3)cc(C(F)(F)F)c2)cc1C#Cc1cnc2cccnn12` was run?
**A.** The growth was 23.7%.

**Q.** `CCN1C(=O)N(CC)C2NNC(Sc3c(C(=O)O)c4ccccc4n(CCC(C)C)c3=O)=NC21` (stereo not drawn) was tested. Which growth did it give?
**A.** The growth was 10.9%.

**Q.** For `CC1=C(C(=O)OCc2ccccc2)C(c2ccc(N(C)C)cc2)n2c(nc3ccccc32)N1` (stereo not drawn), which growth is on record?
**A.** The growth was 91.6%.

**Q.** `COc1cc(/C=C/C(=O)c2cnn(-c3cc(=O)[nH]c4ccc(Br)cc34)c2C)cc(OC)c1OC` was tested. Which growth did it give?
**A.** Its growth is -34.3% (active).

**Q.** `S=C(Nc1ccc(OCc2nc3ccc(Cl)cc3[nH]2)cc1)NC1CCCCC1` was tested. Which growth did it give?
**A.** Its growth is -76.3% (active).

**Q.** With `Nc1nn2c(-c3cc4cc(Br)ccc4oc3=O)ccnc2c1N=Nc1ccc(S(N)(=O)=O)cc1` as the molecule, how does the growth read?
**A.** The growth was -8.56% (active).

**Q.** Which growth does the source give for `CCN(C(=O)CN1C(=O)/C(=C/c2ccco2)SC1=S)C1CCS(=O)(=O)C1` (stereo not drawn) here?
**A.** Its growth is 108%.

**Q.** How did the growth turn out when `Cn1cc(Nc2ncnc(-c3ccc(N4CCCC4)c(C#N)c3)n2)cn1` was run?
**A.** Its growth is 63.6%.

**Q.** With `O=C1Nc2ccccc2/C1=C\c1ccc(OCC(=O)c2ccc(Br)cc2)cc1` as the molecule, how does the growth read?
**A.** Its growth is 82.2%.

**Q.** `COc1cc(CNC(=O)C[C@H](C)CCC=C(C)C)ccc1OCc1cn(-c2ccc(Br)cc2)nn1` was tested. Which growth did it give?
**A.** The growth was 80.6%.

From PubChem BioAssay (NCI)
